Results filed as inconclusive are left out. A call without a number means that no potency is given here. Activity calls are given as the source filed them. Calls follow the shape of the dose curve; as a rule, active = well fitted inhibition curve with a large enough effect; inconclusive = small, poorly fitted or top-dose-only effect; inactive = flat fitted curve, though single readings scatter.
target: Calcium and integrin-binding protein 1 (Homo sapiens) (UniProt Q99828); assay: Primary qHTS for Identification of Calcium Integrin Binding Protein 1 (CIB1) Competitor (AID 1508620); settings: CIB1-GST / FITC-alphaIIb peptide fluorescence polarization; series mostly up to 114 µM; also: top concentration of the series differs between compounds
Sequence (Q99828 whole entry, looked up): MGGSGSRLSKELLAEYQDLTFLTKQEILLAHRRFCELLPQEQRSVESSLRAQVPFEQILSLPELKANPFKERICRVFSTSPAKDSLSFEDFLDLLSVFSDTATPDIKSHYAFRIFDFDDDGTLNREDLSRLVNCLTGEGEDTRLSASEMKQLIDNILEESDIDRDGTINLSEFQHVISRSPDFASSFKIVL
Procedure, shortened: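 Fluorescence polarization competition: GST-tagged CIB1 (1 uM final) preincubated with compound 15 min at room temperature, then FITC-labelled alphaIIb peptide (100 nM final) added. After 15 min at room temperature, polarization read at Ex 480/Em 540.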

Compound | Potency
COc1ccc(NC(=O)c2cnn3c(-c4ccccc4)cc(C)nc23)cc1 | inactive
Cc1csc(CN(C)c2ncnc3ccc(-c4ccc5c(c4)OCO5)cc23)n1 | inactive
COc1ccc(OC)c(NC(=O)c2ccccc2OC(C)=O)c1 | inactive
O=C(Nc1ccc2c(c1)OCCO2)Nc1nnc(-c2ccncc2)s1 | inactive
O=C(NCCc1ccc2c(c1)OCO2)c1cc2sccc2[nH]1 | inactive
Cc1cccc(-n2cnc3cc(C(=O)N4CCCC(C)(C)C4)ccc32)c1 | inactive
COC(=O)c1ccc(N2CCN(S(=O)(=O)c3ccc4c(c3)CC(=O)N4)CC2)cc1 | inactive
CC(C)c1ccccc1-c1nc(NCc2ccc(-c3cccnc3)cc2)c2[nH]cnc2n1 | inactive
O=C(Nc1nnc(-c2ccncc2)s1)Nc1ccc(Cl)c2ccccc12 | inactive
Cc1cnc(-c2ccccc2C(C)C)nc1NCc1cccnc1 | inactive
O=C1CCCC2=C1C1(CCCC1)N=C(Nc1nc3cc4ccccc4cc3o1)N2 | inactive
COc1ccc(C2Nc3ccccc3C(=O)N2Cc2ccccc2)cc1COc1cccc(Cl)c1 (stereo not given) | inactive
O=C(O)c1ccc2c(c1)C(=O)N([C@H](Cc1ccc3ccccc3c1)C(=O)O)C2=O | inactive
O=C(OCC#CCSc1nnc(-c2cccc3ccccc23)o1)c1ccc2ccccc2c1 | inactive
Cc1ccc(NS(=O)(=O)c2cc3c(cc2N(C)C)NC(=O)CC3)cc1C | inactive
CC(=O)c1ccc(-c2ccc3ncnc(NCc4ccc(C)o4)c3c2)o1 | inactive
O=C1Nc2ccc(Cl)cc2/C1=C\c1cc(Cl)c(O)c(Cl)c1 | inactive
Cc1cc2c(s1)c1cnn(Cc3c(F)ccc(F)c3Cl)c(=O)c1n2C | inactive
FC(F)(F)c1ccccc1-c1nc(NCc2ccc(-c3ccc4ccccc4c3)cc2)c2ccccc2n1 | inactive
Cc1cc(NC(=O)Nc2nnc(-c3cccnc3)s2)ccc1F | inactive

Compound | Potency
O=C(CSc1ncnc2sc3c(c12)CCCCC3)NCc1ccco1 | inactive
Cc1cccc(-c2csc(N3CCC(C(N)=O)CC3)n2)c1 | inactive
O=C(Nc1ccc(-c2nc3ccccc3[nH]2)cc1)c1ccc2c(c1)OCCO2 | inactive
CC(=O)c1ccc(N2CCN(S(=O)(=O)c3ccc4c(c3)OCC(=O)N4)CC2)cc1 | inactive
Cc1nnc2sc(-c3cccc(NC(=O)c4ccc(-c5cccc(Cl)c5)o4)c3)nn12 | inactive
O=C(Nc1nnc(COc2ccc(Cl)cc2)s1)c1cccs1 | inactive
O=C1CCCC2=C1C(c1cccc(F)c1)N=C(Nc1nc3ccccc3o1)N2 (stereo not given) | inactive
O=C1c2ccccc2C(=O)N1Cc1ccncc1 | inactive
O=C(Nc1cccc(Cc2ccccc2)c1)c1ccc(-c2cccc([N+](=O)[O-])c2)o1 | inactive
O=C(/C=C/c1ccc(Cl)cc1)Nc1cccc([S+](=O)([O-])Nc2ccccc2F)c1 | inactive
O=C(OCC#CCSc1nnc(-c2ccc3ccccc3c2)o1)c1ccc(F)cc1 | inactive
Cc1ccc(-c2ccnc(N3CCC(C(N)=O)CC3)n2)cc1 | inactive
O=C(Cn1cc(CNC(=O)c2ccccc2)nn1)Nc1cc(C(F)(F)F)ccc1Cl | inactive
COc1cccc(C2c3c(ncn(-c4cccc(F)c4)c3=N)Oc3ccc4ccccc4c32)c1 (stereo not given) | inactive
O=C(O)c1cccc2c1C(=O)N(c1ccccc1)C2 | inactive
O=C(OCC#CCSc1nnc(-c2cccc3ccccc23)o1)c1cnc[nH]1 | inactive
Cc1cc2c(s1)c1cnn(Cc3ccc(C(C)(C)C)cc3)c(=O)c1n2C | inactive
COc1cc(O)c(C(CC(=O)N2CCCC2)c2ccc3c(c2)OCO3)c(OC)c1 (stereo not given) | inactive
N#Cc1nc(Nc2cc(F)cc(F)c2)c2ncn(CCCO)c2n1 | inactive
O=S(=O)(c1ccc2c(c1)OCCO2)N1CCN(S(=O)(=O)c2cc(F)c(F)cc2F)CC1 | inactive
